Test results reported in PubChem BioAssay (NCATS).
Results filed as inconclusive are left out. A call without a number means that no potency is given here. Activity calls are given as the source filed them. The call rests on the fitted dose curve; in most records, active means well fitted curve in the direction sought with a large enough effect; inconclusive means small, poorly fitted or top-dose-only effect, or another doubt; inactive means no such curve, though single readings can be large; an effect the other way counts as inactive or inconclusive.

Tests used:
[1] = qHTS of pediatric cancer cell lines to identify multiple opportunities for drug repurposing: Confirmatory screen for MG 63 (6-TG R) cells (AID 1347119); further: nearly all actives have a fitted effect of over 55% in size
Summary of the method: (§1)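 Cells (500-1,000/well) rested 5 h, then received compounds for 48 h; metabolically active cells were measured by CellTiter-Glo luminescence. Final concentrations spanned up to 46 µM (MIPE, 11-point) or 0.59 nM-46 µM (NPC, 8-point) in primary screens, 11-point in follow-ups.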

[2] = qHTS of pediatric cancer cell lines to identify multiple opportunities for drug repurposing: Confirmatory screen for control Hh wild type fibroblast cells (AID 1347121); further: nearly all actives have a fitted effect of over 70% in size
Summary of the method: as §1

[3] = qHTS of pediatric cancer cell lines to identify multiple opportunities for drug repurposing: Confirmatory screen for U-2 OS cells (AID 1347122); further: nearly all actives have a fitted effect of over 65% in size
Summary of the method: as §1

[4] = qHTS of pediatric cancer cell lines to identify multiple opportunities for drug repurposing: Confirmatory screen for Rh41 cells (AID 1347123);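 further: 48 h compound exposure; nearly all actives have a fitted effect of over 60% in size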
Summary of the method: as §1

[5] = qHTS of pediatric cancer cell lines to identify multiple opportunities for drug repurposing: Confirmatory screen for RD cells (AID 1347124);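 further: cells exposed to compound for 48 h before viability readout; nearly all actives have a fitted effect of over 65% in size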
Summary of the method: as §1

[6] = qHTS of pediatric cancer cell lines to identify multiple opportunities for drug repurposing: Confirmatory screen for Rh18 cells (AID 1347125); further: nearly all actives have a fitted effect of over 55% in size
Summary of the method: as §1

[7] = qHTS of pediatric cancer cell lines to identify multiple opportunities for drug repurposing: Confirmatory screen for Saos-2 cells (AID 1347127); further: nearly all actives have a fitted effect of over 60% in size
Summary of the method: as §1

[8] = qHTS of pediatric cancer cell lines to identify multiple opportunities for drug repurposing: Confirmatory screen for OHS-50 cells (AID 1347128);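 further: compound exposure lasted 48 h at 37 degrees C; nearly all actives have a fitted effect of over 55% in size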
Summary of the method: as §1

[9] = qHTS of pediatric cancer cell lines to identify multiple opportunities for drug repurposing: Confirmatory screen for SK-N-SH cells (AID 1347129);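 further: cells exposed to compound for 48 h before viability read; nearly all actives have a fitted effect of over 60% in size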
Summary of the method: as §1

[10] = qHTS of pediatric cancer cell lines to identify multiple opportunities for drug repurposing: Confirmatory screen for Rh30 cells (AID 1347126); further: nearly all actives have a fitted effect of over 55% in size
Summary of the method: as §1
Potency means the concentration at half of the fitted maximal effect.

| Structure (SMILES) | Potency [1] | Potency [2] | Potency [3] | Potency [4] | Potency [5] | Potency [6] | Potency [7] | Potency [8] | Potency [9] | Potency [10] |
| --- | --- | --- | --- | --- | --- | --- | --- | --- | --- | --- |
| CC1C(=O)OC2C(O)C34C5CC(C(C)(C)C)C36C(OC(=O)C6O)OC4(C(=O)O5)C12O (centres undefined) | inactive | inactive | inactive | inactive | inactive | inactive | inactive | inactive | inactive |  |
| Cc1cnc(-c2cc(N3CCN(C(=O)CCS(C)(=O)=O)CC3)ncc2Cl)c(C)c1 | inactive | inactive | inactive |  | inactive | inactive | inactive | inactive | inactive | inactive |
| CO[C@H]1/C=C\O[C@@]2(C)Oc3c(C)c(O)c4c(O)c(c5c(nc6cc(C)ccn65)c4c3C2=O)NC(=O)C(C)=CC=C[C@H](C)[C@H](O)[C@@H](C)[C@@H](O)[C@@H](C)[C@H](OC(C)=O)[C@H]1C | inactive | inactive | inactive |  | inactive | inactive | inactive |  | inactive | inactive |
| Cc1ccc(C(=O)N(CCCN)[C@@H](c2nc3cc(Cl)ccc3c(=O)n2Cc2ccccc2)C(C)C)cc1 | 0.0759 µM (active) | inactive | 0.0603 µM (active) | 0.024 µM (active) | 2.4 µM (active) | inactive | 0.0676 µM (active) |  | 12.1 µM (active) | 38 µM (active) |
| CCC[C@H](N[C@@H](C)C(=O)N1[C@@H]2CCCC[C@H]2C[C@H]1C(=O)O)C(=O)OCC | inactive | inactive | inactive | inactive | inactive |  |  |  | inactive |  |
| CN(C)CC[C@H](CSc1ccccc1)Nc1ccc(S(=O)(=O)NC(=O)c2ccc(N3CCN(Cc4ccccc4-c4ccc(Cl)cc4)CC3)cc2)cc1[N+](=O)[O-] | 1.47 µM (active) | inactive | 0.737 µM (active) | 4.65 µM (active) |  | 1.31 µM (active) | 5.85 µM (active) |  |  |  |
| NC(N)=Nc1nc(CSCCC(N)=NS(N)(=O)=O)cs1 | inactive | inactive | inactive | inactive | inactive | inactive | inactive | inactive | inactive | inactive |
| CCC(=O)OCC(=O)[C@@]1(OC(=O)CC)[C@@H](C)C[C@@H]2[C@H]3CCC4=CC(=O)C=C[C@]4(C)[C@@]3(F)[C@@H](O)C[C@@]21C | inactive | inactive | inactive | 14.7 µM (active) | inactive | inactive | inactive | inactive | 20.9 µM (active) | inactive |
| CC1(COc2ccc3c(c2)ncn3-c2ccc3cccc(N4CCC(N)CC4)c3n2)COC1 | inactive | inactive | 10.4 µM (active) | 8.27 µM (active) | inactive | inactive | inactive |  | 10.5 µM (active) |  |
| O=c1[nH]nc(OCCCc2ccc(Cl)cc2)c(NCc2cccnc2)c1Br | 5.22 µM (active) | 10.4 µM (active) | 7.37 µM (active) | 10.4 µM (active) |  |  | inactive |  |  |  |
| CC1=C(CC(=O)O)c2cc(F)ccc2C1=Cc1ccc(S(C)=O)cc1 (centres undefined) | inactive | inactive | inactive | inactive | inactive | inactive | inactive | inactive | inactive | inactive |
| C[C@@H]1[C@H](O)[C@@H](C)C=CC=CC=CC=CC=CC=CC=C[C@H](O[C@@H]2O[C@H](C)[C@H](O)[C@H](N)[C@@H]2O)C[C@@H]2O[C@](O)(C[C@@H](O)C[C@@H](O)[C@H](O)CC[C@@H](O)C[C@@H](O)CC(=O)O[C@H]1C)C[C@H](O)[C@@H]2C(=O)O | inactive | inactive | inactive | inactive | inactive | inactive | inactive | inactive | inactive | inactive |
| CON(C)C(=O)N1N=C(c2cc(F)ccc2F)S[C@]1(CCCN)c1ccccc1 | 0.0208 µM (active) | inactive | 0.0465 µM (active) | 0.0185 µM (active) | 0.0465 µM (active) |  | 0.0059 µM (active) | 0.0052 µM (active) |  | inactive |
| N#CC(=C1Nc2ccccc2S1)c1ccnc(OCc2ccc(CN3CCOCC3)cc2)n1 | inactive | inactive | inactive | inactive | inactive | inactive |  |  | inactive | inactive |
| C=C1[C@H](n2cnc3c(=O)[nH]c(N)nc32)C[C@H](O)[C@H]1CO | inactive | inactive | inactive | inactive | inactive | inactive | inactive | inactive | inactive | inactive |
| CC[C@]1(O)C[C@H]2CN(CCC3=c4ccccc4=N[C]3[C@@](C(=O)OC)(c3cc4c(cc3OC)N(C)[C@H]3[C@@](O)(C(N)=O)[C@H](O)[C@]5(CC)C=CCN6CC[C@]43[C@@H]65)C2)C1 | 0.261 µM (active) | inactive | 0.928 µM (active) |  | 0.369 µM (active) | inactive | 0.0465 µM (active) |  | 1.18 µM (active) | inactive |
